Assay outcomes (PubChem BioAssay)
D2 antagonist: antagonists of human D2 dopamine receptor. P14416. HEK293 TREx D2 cells, calcium flux, dopamine EC80. inhibition, % at 10 µM. 340,000 tested, 2% active; in the data active = inhibition above about 30%; inactive = below that, where a call was filed; also: 0% is about no effect
Target sequence (P14416 whole entry, looked up): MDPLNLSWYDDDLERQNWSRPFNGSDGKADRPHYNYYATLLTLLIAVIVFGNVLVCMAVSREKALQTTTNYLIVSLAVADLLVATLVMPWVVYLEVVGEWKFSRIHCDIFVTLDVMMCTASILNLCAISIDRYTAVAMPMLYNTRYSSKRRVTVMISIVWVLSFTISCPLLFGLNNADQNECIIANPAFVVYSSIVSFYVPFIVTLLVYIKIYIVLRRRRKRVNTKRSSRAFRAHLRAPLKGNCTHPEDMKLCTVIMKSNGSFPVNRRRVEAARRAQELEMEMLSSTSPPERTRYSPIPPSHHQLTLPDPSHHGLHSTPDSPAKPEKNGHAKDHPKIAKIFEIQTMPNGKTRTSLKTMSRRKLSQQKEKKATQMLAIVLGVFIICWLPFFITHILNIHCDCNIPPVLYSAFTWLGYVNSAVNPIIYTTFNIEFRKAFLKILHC
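Tetracycline-induced HEK293 TREx cells expressing D2 receptor forced-coupled to calcium signalling, loaded with no-wash calcium dye. Compounds added and calcium flux read 180 s, then dopamine added at EC80 and read a further 180 s.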
D2 PAM-1: positively modulates the human D2 dopamine receptor allosterically; HEK293 T-REx D2, calcium flux, EC20 dopamine potentiation; AID 485347; potentiation, % at 10 µM; 340,000 tested, 0.34% active;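 active = potentiation over 3 SD above the plate norm, cut at about 30% in these data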; also: 0% is about no effect
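Primary screen. Calcium kinetics in induced HEK293 T-REx D2 cells: compound pre-addition 180 s, EC20 dopamine, 180 s more.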
D2 PAM-2: positive allosteric modulators of human D2 dopamine receptor. P14416. DiscoveRx D2 beta-arrestin cells, luminescence, 90 min; 100% = 57 uM dopamine signal. potentiation, % (no concentration beside the values). 360,000 tested, 0.23% active. AID 624464; in the data active = potentiation above about 50%
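D2 cells co-treated with compound plus 50 nM dopamine (EC20) for 90 min at 37 deg C to detect potentiation. Beta-arrestin recruitment was read as enzyme-fragment luminescence after 1 h at ambient temperature. Full response was set by 57 uM dopamine.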
D2 ag-1: activates the human D2 dopamine receptor | P14416 | HEK293 T-REx D2 cells, calcium flux agonist mode | activation, % at 2 µM | 340,000 tested, 0.53% active | AID 485358;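 active = activation over 3 SD above normal in the single-dose calcium agonist read, cut at about 30% in these data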; also: 0% is about no effect
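Tetracycline-induced HEK293 T-REx cells with force-coupled D2 receptor, plated overnight at 30 C, loaded with no-wash calcium dye. After a 10 s baseline, compound was pin-added and calcium flux read kinetically for 180 s; calcium rises flagged agonists.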
D2 ag-2: agonists of human D2 dopamine receptor (beta-arrestin). P14416. DiscoveRx PathHunter D2 beta-arrestin, luminescence, 90 min; 100% = 57 uM dopamine signal. activation, % (test concentration not listed). 360,000 tested, 0.084% active; in the data active = activation above about 40%
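DiscoveRx PathHunter D2 beta-arrestin cells (2,100/well) attached overnight, then compound-stimulated 90 min at 37 C in HBSS/10 mM HEPES/0.1% Tween-20 buffer; beta-galactosidase complementation read by luminescence after 1 h at ambient temperature. Dopamine 57 uM final (EC100) as control.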
Starred values were filed as active, the others as inactive; ? = inconclusive; nt = no result shown. This is a sample that favours compounds with a hit; in the whole collection about 2.4% have one here.

SMILES | D2 antagonist | D2 PAM-1 | D2 PAM-2 | D2 ag-1 | D2 ag-2
CC(CN1CCC(O)CC1)c1ccccc1 (stereo unspecified) | -1 | 6 | -10 | 0 | -1
O=C(Nc1cccnc1Cl)c1cc(-c2ccc(F)cc2)on1 | -3 | 34* | -7 | 0 | -2
CCOC(=O)N1CCC(NC(=O)c2ccc3c(c2)N(Cc2cc(C)ccc2C)C(=O)c2ccccc2S3=O)CC1 (stereo unspecified) | nt | -4 | nt | 0 | nt
Nc1nnc(SCC(=O)Nc2cc(C(F)(F)F)ccc2N2CCOCC2)s1 | 87* | 2 | -9 | 0 | -2
N/C(=N\OC(=O)c1ccc2ccccc2c1)c1ccccn1 | 8 | -5 | 14 | 1 | ?
Cc1ccc(C(=O)COC(=O)CCNS(=O)(=O)c2ccccc2F)cc1 | nt | nt | -1 | nt | 1
COc1ccc(OC)c(NC(=O)C(C)N2c3cccc4cccc(c34)S2(=O)=O)c1 (stereo unspecified) | 34* | 12 | 6 | 0 | 1
Cc1ccccc1Cn1ccc(NC(=O)c2nn(C)cc2[N+](=O)[O-])n1 | 31* | 9 | -7 | 2 | 2
C=C(C)COc1ccc(-c2[nH]ncc2-c2ccccc2)c(O)c1 | -6 | 7 | 84* | 0 | 7
CC(C)N(C(=O)CN1C(=O)C(=O)c2ccccc21)c1ccccc1 | 36* | 0 | -2 | 2 | -3
CCOC(=O)N1CCN(C(=O)COc2ccc(S(=O)(=O)Nc3ccc(OCC)cc3)cc2)CC1 | 4 | 11 | 13 | 0 | 1
CCOC(=O)C1(Cc2ccccc2C(F)(F)F)CCN(C2CCC2)CC1 | 32* | -18 | -31 | -2 | -5
Cc1nc(N2CCc3ccccc3C2)[nH]c(=O)c1Cc1ccccc1 | 12 | 5 | 1 | 1 | 0
COc1ccc(OC)c(-c2nn(-c3ccccc3)cc2C(=O)NCC(c2ccco2)N2CCCC2)c1 (stereo unspecified) | 36* | -20 | -35 | 0 | -3
CNC(=S)N(CCc1c(C)[nH]c2ccc(F)cc12)Cc1cccnc1 | -11 | 31* | -11 | 0 | 6
Clc1cccc(-c2nn3c(Cn4cnc5ccccc54)nnc3s2)c1 | 34* | 13 | -5 | 3 | -3
Cc1ccc(S(=O)(=O)N2CCN(C(=O)CN3CCc4ccccc4C3)CC2)cc1 | 3 | -18 | -12 | 15 | 2
CC(=O)c1c(C)[nH]c(C(=O)COC(=O)C2CC2)c1C | 32* | -1 | 1 | -3 | 2
COc1ccc(Cn2c(=O)[nH]c3cc(C(=O)N4CCN(c5cccc(OC)c5)CC4)ccc3c2=O)cc1 | nt | 7 | nt | -1 | nt
Cc1onc(-c2ccccc2Cl)c1C(=O)Nc1nnc(-c2cccc([N+](=O)[O-])c2)s1 | nt | nt | -1 | nt | 1
CCNC(=O)C1(C)CCN(C(=O)c2cccc(C#N)c2)C1 (stereo unspecified) | nt | nt | -10 | nt | 1
Cc1c(N=O)c(-c2ccccc2)n(O)[n+]1[O-] | nt | nt | -6 | nt | 2
CCOC(=O)c1sc(NC(NC(=O)c2ccco2)(C(=O)OC)C(F)(F)F)nc1C (stereo unspecified) | 34* | 0 | -8 | 0 | -2
Cc1nc(N2CCC(C)CC2)c2nnn(Cc3ccccc3)c2n1 | -24 | 34* | -34 | 0 | -1
O=C(CNC(=O)C12CC3CC(CC(C3)C1)C2)N/N=C\c1ccco1 | 1 | -6 | 80* | 0 | 0
SMILES | D2 antagonist | D2 PAM-1 | D2 PAM-2 | D2 ag-1 | D2 ag-2
CC(C)(C)c1ccc(OCC(=O)N/N=C/c2cc(Br)ccc2OC(=O)c2ccco2)cc1 | 34* | 0 | -11 | 1 | -8
CCc1nn2c(-c3ccccc3OC)ccnc2c1-c1ccccc1 | nt | 5 | nt | 0 | nt
CC(NC(=O)c1ccc(N2Cc3ccccc3Oc3ncccc32)s1)c1ccccc1 (stereo unspecified) | nt | 5 | nt | 0 | nt
O=C(NCCCN1CCCCC1)c1ccc2c(c1)ncn2C1CCCC1 | 30* | -4 | -25 | 0 | -4
CC(Oc1ccccc1)C(=O)NC1CCN(Cc2ccccc2)CC1 (stereo unspecified) | 42* | -28 | -20 | 0 | -3
Cc1ccc(C)c(OCCN2C(=O)NC3(CCc4ccccc4C3)C2=O)c1 (stereo unspecified) | 33* | -3 | -27 | 1 | -4
COc1ccc(N2CCN(CCCn3c(=S)[nH]c4ncccc4c3=O)CC2)cc1 | 2 | 8 | -31 | 0 | 1
COc1ccc(C(=O)NCCSc2c[nH]c3ccccc23)cc1OC | nt | -4 | nt | -1 | nt
COc1cccc(NC(=O)Cc2nnc(SCC(=O)NC3CCCC3)n2C)c1 | 13 | 7 | -30 | 0 | 2
Cc1ccc(OCCCCN2CCc3ccccc3C2)c(C)c1 | 76* | -25 | -8 | 1 | 0
OCCC1CN(Cc2cccc3nccnc23)CCN1C1CCCC1 (stereo unspecified) | -10 | -11 | -16 | 0 | 1
CCCN1CCC(NC(=O)Cc2ccccc2C)CC1 | 1 | -13 | -5 | 1 | -4
NC(=O)C[n+]1cccc(CNC(=O)c2ccc(OC(F)F)cc2)c1 | 32* | 1 | 1 | 2 | -4
O=C(NC1CC2CCC(C1)N2Cc1ccccc1)c1cccc(F)c1 (stereo unspecified) | 71* | -25 | -7 | 1 | 4
O=C(Nc1ccccc1)C1COc2ccccc2O1 (stereo unspecified) | 5 | -10 | -12 | 0 | 0
Cc1ccc(N2CCN(CCc3nc4cc(NS(C)(=O)=O)ccc4n3C)CC2)cc1 | 11 | -39 | -36 | 0 | 0
Cc1ccc(NC(=O)C(Cc2ccccc2)NS(=O)(=O)c2ccc3c(c2)c(=O)n(C)c(=O)n3C)cc1 (stereo unspecified) | nt | 6 | nt | nt | nt
Cc1ccccc1NC(=O)Nc1nnc(CC(=O)NCc2ccccc2)s1 | 31* | -1 | -13 | 0 | -3
Clc1ccc2nc(C3CCN(Cc4ccccc4)CC3)[nH]c2c1 | 53* | -18 | -18 | -1 | -1
O=C(COC(=O)/C=C/c1ccc(OC(F)F)cc1)NC1CCCC1 | 32* | 8 | -16 | 0 | -3
Cc1nn(C(=O)c2cccc([N+](=O)[O-])c2C)c(C)c1S(=O)(=O)N1CCCCCC1 | nt | -8 | nt | -2 | nt
Cc1cccc(-c2noc(-c3ccc(NCc4cccnc4)c([N+](=O)[O-])c3)n2)c1 | nt | -3 | nt | 0 | nt
CCc1nnc(NC(=O)c2ccc(S(=O)(=O)N3CCCC3)cc2)s1 | -24 | -1 | -6 | 0 | -2
O=C(/C=C/c1cccs1)NC1CCS(=O)(=O)C1 (stereo unspecified) | -9 | -8 | -1 | 32* | 2
c1ccc(-c2ccccc2OCCCCN2CCCCCC2)cc1 | 148* | -41 | -8 | 0 | 0
O=C1C2CCCCN2C(=O)N1CCCCN1CCN(c2ccc(F)cc2)CC1 (stereo unspecified) | 11 | -24 | -4 | 0 | -5
CC(=O)c1cccc(NC(=O)c2ccc(CN3CCc4ccccc4C3)cc2)c1 | 19 | -32 | -4 | 7 | -8
